Laboratory results reported in PubChem BioAssay (NCATS).
Values joined by “and” are separate entries in the source; they are usually repeats but may differ in a detail not shown here. Equal values may be shown once. Records with an inconclusive call do not appear. A number with no mark means an inactive call. Active and inactive are the calls of the source. Calls follow the shape of the dose curve; as a rule, active = well fitted curve in the direction sought with a large enough effect; inconclusive = small, poorly fitted or top-dose-only effect, or another doubt; inactive = no such curve, though single readings can be large; an effect the other way counts as inactive or inconclusive.

What was measured:
[1] = biological target: Cellular tumor antigen p53 (Homo sapiens) (UniProt P04637); assay: Primary qHTS for small molecule compounds that upregulate eGFP-tagged delta133p53alpha (in N-terminal) cells. (AID 2060322); details: NCI-H358 eGFP-delta133p53alpha fluorescence, 24 h; activation: active compounds read high; also: nearly all actives have a fitted effect of over 75% in size;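 as to activation: cells pre-induced with doxycycline then dosed without doxycycline; 0% = DMSO vehicle and 100% = reference activator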
Cellular tumor antigen p53 (Homo sapiens), sequence (P04637 whole entry, looked up): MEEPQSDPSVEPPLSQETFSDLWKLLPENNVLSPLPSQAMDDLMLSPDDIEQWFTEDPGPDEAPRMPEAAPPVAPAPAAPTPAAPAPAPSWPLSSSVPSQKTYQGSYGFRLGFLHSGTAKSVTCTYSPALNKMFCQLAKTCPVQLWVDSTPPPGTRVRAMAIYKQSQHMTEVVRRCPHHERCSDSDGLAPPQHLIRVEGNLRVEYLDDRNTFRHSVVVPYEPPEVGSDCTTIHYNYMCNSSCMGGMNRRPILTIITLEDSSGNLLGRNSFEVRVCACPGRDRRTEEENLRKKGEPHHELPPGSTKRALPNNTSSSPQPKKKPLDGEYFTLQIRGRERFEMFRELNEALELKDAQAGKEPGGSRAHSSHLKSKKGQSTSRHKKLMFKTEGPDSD
In short: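 NCI-H358 cells pre-induced 24 h with 10 ng/ml doxycycline for eGFP-delta133p53alpha, plated dox-free and exposed 24 h at 37C to titrated compounds. Fixed, Hoechst-stained; gated GFP peak intensity by laser scanning cytometry, normalized to DMSO (0%) and 57.5 uM 5-azacytidine (100%).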

[2] = BET inhibitor-based combinations targeting novel dependencies in MECOM-rearranged (r) AML: OCI-AML3 cell line (AID 2202232); details: CellTiter-Glo luminescence, 48 h; Potency: OCI-AML3 viability; series mostly up to 46 µM; also: nearly all actives have a fitted effect of over 35% in size
In short: (§1)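 A 48 hr incubation preceded viability reading by CellTiter-Glo, with 15 min room-temperature development. Dose series had 11 points; normalization used DMSO and empty wells; AUC was computed and mean-centered per line as Z-AUC.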

[3] = BET inhibitor-based combinations targeting novel dependencies in MECOM-rearranged (r) AML: MV-4-11 cell line (AID 2202233); details: MV-4-11 AML viability, CellTiter-Glo luminescence, 48 h; series mostly up to 46 µM; also: nearly all actives have a fitted effect of over 45% in size
In short: (§2)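 Each compound is tested in an 11-point concentration series against 500 seeded cells/well for 48 hr. The luminescent viability signal is normalized to DMSO and blank wells, then reduced to AUC and a cell-line-centred Z-AUC.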

[4] = BET inhibitor-based combinations targeting novel dependencies in MECOM-rearranged (r) AML: AML-191 cell line (AID 2202236; also: nearly all actives have a fitted effect of over 35% in size); details: AML-191 viability, CellTiter-Glo luminescence, 48 h; series mostly up to 46 µM
In short: as §1

[5] = BET inhibitor-based combinations targeting novel dependencies in MECOM-rearranged (r) AML: AML-194 cell line (AID 2202237; also: nearly all actives have a fitted effect of over 40% in size); details: AML-194 (MECOM-r AML) viability, CellTiter-Glo, 48 h; series mostly up to 46 µM
In short: as §1

[6] = BET inhibitor-based combinations targeting novel dependencies in MECOM-rearranged (r) AML: UCSD-AML1 cell line (AID 2202235); details: UCSD-AML1 AML cells viability, CellTiter-Glo, 48 h; series mostly up to 46 µM; also: nearly all actives have a fitted effect of over 40% in size
In short: as §2

[7] = BET inhibitor-based combinations targeting novel dependencies in MECOM-rearranged (r) AML: HNT-34 cell line (AID 2202234); details: HNT-34 AML viability, CellTiter-Glo luminescence, 48 h; series mostly up to 46 µM; also: nearly all actives have a fitted effect of over 35% in size
In short: as §2
Potency is read from the fitted curve at half-maximal effect.

SMILES | activation [1] | Potency [2] | Potency [3] | Potency [4] | Potency [5] | Potency [6] | Potency [7] | Potency [1]
COc1cccc2c1CCCC2CCCN1CCN(C2CCCCC2)CC1 (stereo unspecified) | 0.872% | 11.8 µM (active) | 16.6 µM (active) | 5.9 µM (active) | inactive | – | – | –
O=C1CSC(=O)N1C(CCc1ccncc1)COc1ccc(-c2cccc([N+](=O)[O-])c2)cc1 (stereo unspecified) | -7.57% | – | 16.6 µM (active) | – | – | – | – | –
COc1ccc(-c2cc(=O)c3c(O)cc(O)cc3o2)cc1O | 29.3% | – | 5.25 µM (active) | – | – | – | – | –
OC1CCC(Nc2ncc3nc(Nc4c(F)cc(F)cc4F)n([C@@H]4CCOC4)c3n2)CC1 (stereo partly specified) | 52.2% | 18.6 µM (active) | 20.9 µM (active) | 16.6 µM (active) | – | inactive | – | –
COc1cc2ncnc(Nc3cccc(Br)c3)c2cc1OC | 29.9% | – | 9.34 µM (active) | 20.9 µM (active) | – | 20.9 µM (active) | 9.34 µM (active) | –
CC(C)c1ccccc1Cc1cc(C(=O)Nc2ccc(S(=O)(=O)c3ccccc3C(C)(C)C)cc2)c(O)c(O)c1O | -33% | 4.68 µM (active) | 10.5 µM (active) | 9.34 µM (active) | 10.5 µM (active) | 10.5 µM (active) | – | –
O=C1NC(=O)C(c2c[nH]c3ccccc23)=C1c1c[nH]c2ccccc12 | – | – | 2.63 µM (active) | – | – | – | – | 27.3 µM (active)
CCc1nc(N)nc(N)c1-c1ccc(Cl)cc1 | -15.9% and -12.3% | – | 14.8 µM (active) | – | – | inactive | inactive | –
O=C(O)c1cc(=O)c2c(OCC(O)COc3cccc4oc(C(=O)O)cc(=O)c34)cccc2o1 | 19.8% | inactive | – | inactive | inactive | – | inactive | –
O=C(Cc1cccc(OC(F)(F)F)c1)Nc1ccc(CCCCc2nnc(NC(=O)Cc3ccccn3)s2)nn1 | 7.71% | inactive | – | 0.118 µM (active) | – | 0.0209 µM (active) | – | –
CCN(CC)CCCCNc1nc2cc(Cl)c(Cl)cc2nc1-c1ccc(-c2cccs2)s1 | – | 20.9 µM (active) | – | 26.3 µM (active) | – | – | – | 6.85 µM (active)
N#CNC(=NCCCCCCOc1ccc(Cl)cc1)Nc1ccncc1 | 37.2% | 0.0105 µM (active) | 0.0372 µM (active) | 0.0186 µM (active) | – | – | – | –
N#CC1(c2ccc(NC(=O)c3cccnc3NCc3ccncc3)cc2)CCCC1 | -7.07% | inactive | 14.8 µM (active) | inactive | inactive | inactive | – | –
COC(=O)C1=C(C)NC(C)=C(C(=O)OCCN2CCN(C(c3ccccc3)c3ccccc3)CC2)C1c1cccc([N+](=O)[O-])c1 (stereo unspecified) | -17.6% | – | 18.6 µM (active) | 26.3 µM (active) | – | inactive | 23.5 µM (active) | –
COc1ccc(Nc2cc(-c3cnc(N)nc3)nc(N3CCOCC3)n2)cn1 | 24.5% | – | 5.25 µM (active) | – | – | – | – | –
C[C@]12CCC(=O)C=C1[C@@H]1C[C@@H]1[C@H]1[C@@H]3[C@@H]4C[C@@H]4[C@@]4(CCC(=O)O4)[C@@]3(C)CC[C@@H]12 | -15.3% | 8.33 µM (active) | 16.6 µM (active) | – | inactive | inactive | – | –
CC(=O)Oc1ccccc1C(=O)Nc1ncc([N+](=O)[O-])s1 | -2.09% and 33.3% | 18.6 µM (active) | – | 20.9 µM (active) | – | – | – | –
CC(Cc1ccc(O)c(O)c1)(NN)C(=O)O (stereo unspecified) | -5.67% | inactive | inactive | – | inactive | inactive | – | –
COc1cccc([C@@H](C)NCCCc2ccccc2Cl)c1 | -21.4% | 16.6 µM (active) | 20.9 µM (active) | – | 23.5 µM (active) | – | – | –
NS(=O)(=O)c1ccc(NC2=CC(=O)c3ccccc3C2=O)cc1 | 4.73% | 5.25 µM (active) | 0.833 µM (active) | 4.68 µM (active) | inactive | inactive | – | –
Nc1ncnc2c1ncn2[C@@H]1O[C@H](CO)[C@@H](O)[C@@H]1O | 23.2% | inactive | – | inactive | inactive | – | – | –
CCOC(=O)N1c2ccc(C(F)(F)F)cc2[C@@H](N(Cc2cc(C(F)(F)F)cc(C(F)(F)F)c2)C(=O)OC)C[C@H]1CC | -8.39% | 4.68 µM (active) | – | inactive | inactive | inactive | inactive | –
OC[C@H](Cc1ccccc1)Nc1nc(Oc2ccc3c(c2)CCC3)nc2c1ncn2Cc1ccc(-c2ccccc2)cc1 | -44.8% | 8.33 µM (active) | – | – | – | 4.68 µM (active) | 7.42 µM (active) | –
COc1cc2ncnc(Nc3cc(Br)c(O)c(Br)c3)c2cc1OC | 26.5% | – | 7.42 µM (active) | – | – | 26.3 µM (active) | 18.6 µM (active) | –
C[C@H](NC(=O)[C@@H](O)c1cc(F)cc(F)c1)C(=O)N[C@@H]1C(=O)N(C)c2ccccc2-c2ccccc21 | 10.4% | inactive | inactive | – | inactive | inactive | – | –
